Test [1] in a line: A CellTox Green Cytotoxicity Assay to monitor cytotoxicity in HEK293 cells - 40 hour (AID 1224871). Note: nearly all actives have a fitted effect of over 45% in size. Note: potency is the fitted concentration of half-maximal effect. The essentials: (§1)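 Read-out: fluorescence of a cell-impermeant cyanine dye staining DNA of dead cells, proportional to cytotoxicity. HEK293, 600 cells/well with reagent, compound (23 nL DMSO) added after 5 h; reads at 0, 8, 16, 24, 32, 40 h.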
The nature of test [2]: qHTS RealTime-Glo MT Cell Viability Assay in HepG2 cells - 8 hour (AID 1224873). Note: nearly all actives have a fitted effect of over 55% in size. The essentials: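 Real-time viability: cells seeded at 600 per well together with NanoLuc and cell-permeant prosubstrate, compounds added after 5 h incubation. Luminescence tracked at 0, 8, 16, 24, 32 and 40 h of exposure.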
(Quantitative high-throughput screening tests each substance at several concentrations.)

Test [3] is described as follows: qHTS RealTime-Glo MT Cell Viability Assay in HEK293 cells - 40 hour (AID 1224874). Note: nearly all actives have a fitted effect of over 50% in size. Note: potency is the fitted concentration of half-maximal effect. To be noted: RealTime-Glo luminescence; max response: active compounds read low. In short, it runs like this: (§2)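 Luminescence readout at each listed time point; HEK293, 600 cells/well, RealTime-Glo MT reagent added with cells; compounds pinned (23 nL in DMSO) after 5 h at 37 C; continuous culture at 37 C.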

Test [4] can be described thus: A CellTox Green Cytotoxicity Assay to monitor cytotoxicity in HEK293 cells - 24 hour (AID 1224875). For activity change: series mostly up to about 77 µM. Note: nearly all actives have a fitted effect of over 45% in size. Note: potency is the fitted concentration of half-maximal effect. The essentials: as §1
Test [5] is described as follows: A CellTox Green Cytotoxicity Assay to monitor cytotoxicity in HepG2 cells - 16 hour (AID 1224876). Note: nearly all actives have a fitted effect of over 45% in size. Note: potency is the fitted concentration of half-maximal effect. In short, it runs like this:
(§3)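 HepG2, 600 cells/well premixed w/ CellTox Green; 5 h settle, 37 C/5% CO2; pintool cpd add (DMSO); 37 C, 40 h; fluorescence read at 0, 8, 16, 24, 32, 40 h.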

The nature of test [6]: qHTS RealTime-Glo MT Cell Viability Assay in HepG2 cells - 32 hour (AID 1224877). Note: nearly all actives have a fitted effect of over 55% in size. Note: potency is the fitted concentration of half-maximal effect. In short, it runs like this:
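HepG2 cells (600/well) were dispensed with RealTime-Glo reagents, incubated 5 h at 37 °C, then treated with compounds in DMSO for up to 40 h. Nonlytic NanoLuc luminescence reflecting viable cells was read at each stated time point.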

A short description of test [7]: A CellTox Green Cytotoxicity Assay to monitor cytotoxicity in HepG2 cells - 24 hour (AID 1224878). Note: nearly all actives have a fitted effect of over 45% in size. Note: potency is the fitted concentration of half-maximal effect. In short, it runs like this:
as §3

Test [8] in a line: A CellTox Green Cytotoxicity Assay to monitor cytotoxicity in HepG2 cells - 40 hour (AID 1224879). Note: nearly all actives have a fitted effect of over 40% in size. Note: potency is the fitted concentration of half-maximal effect. In short, it runs like this:
as §3

Test [9] can be described thus: qHTS RealTime-Glo MT Cell Viability Assay in HEK293 cells - 0 hour (AID 1224880). In short, it runs like this: as §2
Test [10] in a line: qHTS RealTime-Glo MT Cell Viability Assay in HEK293 cells - 16 hour (AID 1224872). For activity change, negative = cytotoxicity: top concentration of the series differs between compounds. Note: nearly all actives have a fitted effect of over 50% in size. Note: potency is the fitted concentration of half-maximal effect. In short, it runs like this:
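HEK293 cells seeded with NanoLuc/prosubstrate reagent, rested 5 h at 37 C, then dosed and kept at 37 C up to 40 h. Nonlytic real-time luminescence from viable cells read at 0, 8, 16, 24, 32 and 40 h.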

This is an account of results in PubChem BioAssay (Tox21).

Values joined by “and” are separate entries in the source; they are usually repeats but may differ in a detail not shown here. Identical values can stand only once. Inconclusive results are not listed. Unmarked numbers belong to inactive results. Active and inactive are the calls of the source. Calls come from the whole dose curve; as a rule, active = well fitted curve in the direction sought with a large enough effect in the repeat runs; inconclusive = weak or mixed curves; inactive = no such curve, though single readings can be large; an effect the other way counts as inactive or inconclusive.
% is set by controls: 0 for no effect and ±100 for the full control effect.

`Cc1cc(C(C)(C)C)cc(C)c1CC1=NCCN1`: the Potency entry in test [1], in [2], in test [4], in test [5], in test [6] and in test [7] was “inactive” throughout. Moreover, the Potency result in test [8] and in [9] was “inactive” throughout. Moreover, the max response in [3] was -8.22%.

Turning to `OC1CCCc2ccccc21` (centres undefined), the Potency result in test [1], in test [2], in [4], in [5], in test [6] and in [7] was “inactive” in each case. Moreover, the Potency entry in test [8] and in [9] was “inactive” in each case. In addition, the max response in test [3] was -0.638%.

Take `COc1c(C)c2c(c(O)c1C/C=C(\C)CCC(=O)OCCN1CCOCC1)C(=O)OC2`: the Potency entry in [1], in [10], in test [2], in [4], in test [5] and in [6] was “inactive” in each case. Further, the Potency result in [7], in test [8] and in test [9] was “inactive” throughout.

In the case of `CN1CCC[C@@H]1CCO[C@](C)(c1ccccc1)c1ccc(Cl)cc1`, the Potency was 26.8 µM (active) in [1]; 16.9 µM (active) in test [3]; 26.8 µM (active) in [4]; 21.3 µM (active) in test [5]; 23.9 µM (active) in test [6]; 21.3 µM (active) in test [7]. For the same compound, the Potency in [8] was 21.3 µM (active). Also, the Potency entry in [2] was “inactive”.

In the case of `CN1CCCCC1CCN1c2ccccc2Sc2ccc(S(C)=O)cc21` (centres undefined), the Potency entry in test [1], in test [10], in test [2], in [4], in [5] and in test [6] was “inactive” each time. In addition, the Potency result in [9] is “inactive”.

As for `CCCCN(CCCC)CC(O)c1cc(Cl)cc2c1-c1ccc(Cl)cc1/C2=C/c1ccc(Cl)cc1` (centres undefined), the Potency result in [1], in test [10], in test [4] and in [9] was “inactive” throughout. In addition, the max response in [3] was -17.2%. Moreover, the results for the Potency in [5], in [7] and in test [8] were 21.3 µM (active), 23.9 µM (active) and 23.9 µM (active), respectively.

With `O=c1[nH]c(=O)n([C@H]2C[C@H](O)[C@@H](CO)O2)cc1F`, the Potency result in test [1], in test [2], in [4], in [6] and in test [9] was “inactive” throughout. Moreover, the Potency in test [3] was 0.601 µM (active); in test [5], 6.01 µM (active); in test [7], 6.01 µM (active); in [8] it was 5.35 µM (active).

For the compound `CCCCCCCCCCCCOCCOCCOCCOCCOCCOCCOCCOCCOCCO`, the Potency in test [1] is 10.7 µM (active); in [10], 6.01 µM (active); in [3], 4.77 µM (active); in [4] it was 13.4 µM (active); in test [5] it was 23.9 µM (active); in test [7] it was 23.9 µM (active). Also, in test [8], the Potency was 23.9 µM (active). Also, in test [9], the Potency entry is “inactive”.

For the compound `CCCCCCCCCCCCOC(=O)c1ccc(O)cc1`, the Potency entry in test [1], in test [2], in [4], in test [5], in [6] and in test [7] was “inactive” throughout. The Potency result in [8] and in test [9] was “inactive” throughout. In addition, the Potency in [10] is 44 µM (active).

Consider `O=C(Nc1ccc2c(O)c(N=Nc3ccc(N=Nc4ccc(S(=O)(=O)O)cc4)cc3)c(S(=O)(=O)O)cc2c1)c1ccccc1`, for which the Potency entry in test [1], in test [10], in [4], in [5], in test [7] and in test [8] was “inactive” throughout. In test [3], the max response was -19.7%.

Turning to `CCCC1CCC(=O)CC1`, the Potency result in test [1], in [2], in test [4], in test [5], in test [6] and in test [7] was “inactive” throughout. In addition, the Potency entry in [8] and in test [9] was “inactive” in each case. Moreover, the max response in [3] is 11.1%.

On to `C1CCC(SSC2CCCCC2)CC1`, for which the Potency entry in test [1], in test [2], in [4], in [5], in test [6] and in [7] was “inactive” in each case. In addition, the Potency result in test [8] and in test [9] was “inactive” throughout. In test [3], the max response is -7.62%.

For the compound `CCC(=O)C(=O)CC`, the Potency entry in test [1], in test [2], in test [4], in test [5], in test [6] and in test [7] was “inactive” in each case. The Potency result in test [8] and in test [9] was “inactive” throughout.

For `CC(C)CCCCCOC(=O)CCS`, the Potency entry in test [1], in test [2], in test [4], in test [5], in test [6] and in [7] was “inactive” in each case. The Potency entry in test [8] and in test [9] was “inactive” in each case. Also, the max response in [3] was 0.648%.

Take `CCC(C)(CCC(C)C)C(=O)[O][Sn]([CH3])([CH3])[O]C(=O)C(C)(CC)CCC(C)C` (centres undefined): the Potency result in test [1], in test [2], in test [4], in [5], in test [6] and in [7] was “inactive” throughout. The Potency entry in [8] and in test [9] was “inactive” in each case. Also, the max response in [3] is 0.738%.

As for `O=C(O)O`, the cytotoxicity increase is 4.75% [at 6.97 µM] in [1], -0.218% [at 6.97 µM] in test [5] and -9.85% [at 6.97 µM] in test [8]. In addition, the viability change, negative = cytotoxic in [2] was -4.4% [at 6.97 µM]. Besides, the max response in test [3] is -2.54%. Further, the activity change in test [4] was 5.15% [at 6.97 µM, active compounds read high]. Also, the activity change, negative = cytotoxic in [6] was 7.61% [at 6.97 µM]. Further, the cytotoxicity in [7] was -2.66% [at 6.97 µM]. For the same compound, in [9], the activity change, negative = cytotoxicity is 3.17% [at 6.97 µM].

In the case of `C=CCn1c(=O)n(CC=C)c(=O)n(CC=C)c1=O`, the Potency entry in test [1], in [2], in [4], in [5], in test [6] and in test [7] was “inactive” throughout. Further, the Potency entry in test [8] and in test [9] was “inactive” throughout. In addition, the max response in test [3] is -5.88%.

As for `O=C(/C=C/c1ccccc1)OC/C=C/c1ccccc1`, the Potency entry in test [1], in [2], in test [5], in [6], in [7] and in test [8] was “inactive” throughout. Besides, the Potency entry in test [9] is “inactive”. The max response in test [3] was -1.97%.

Regarding `CC[N+](CC)(CC)CCOC(=O)C(C1CCCC1)C1CCCC1`, the Potency entry in [1], in test [2], in test [4], in test [5], in test [6] and in [7] was “inactive” each time. In addition, the Potency result in test [8] and in test [9] was “inactive” in each case.

Regarding `CC(C)OC(=O)C(O)(CC(=O)O)CC(=O)O`, the Potency result in [1], in test [2], in [4], in test [5], in [6] and in [7] was “inactive” throughout. The Potency entry in test [8] and in test [9] was “inactive” each time. For the same compound, in test [3], the max response was 1.68%.

Take `Cc1c2ccccc2c(C)c2c1ccc1ccccc12`: the Potency in test [1] is 43.6 µM (active); in test [3] it was 43.2 µM (active) and 34.7 µM (active); in [4] it was 49 µM (active). Besides, the Potency result in test [2], in test [5], in test [6], in test [7], in test [8] and in test [9] was “inactive” throughout.
